From PubChem BioAssay (NCATS) come the findings set out here.

Assay [1] is described as follows: Cell Viability - LYMP2-020 (AID 986).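 Also: series mostly up to about 92 µM; plate controls were DMSO only for no effect and tetraoctylammonium bromide at 92 µM for full effect; nearly all actives have a fitted effect of over 55% in size.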 Summed up: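 Human lymphoblastoid LYMP2-020 cells (2500/well) preincubated 5 h at 37 C, then treated 24 h at 37 C. Viability measured as intracellular ATP by CellTiter-Glo luminescence after 30 min at room temperature; AC50 from Hill fits.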
Assay [2] is described as follows: Cell Viability - LYMP2-022 (AID 987).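 Also: 0% = DMSO alone and full effect = tetraoctylammonium bromide at 92 µM; nearly all actives have a fitted effect of over 55% in size.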 The gist of the method: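 LYMP2-022 lymphoblastoid cells (2500/well, complete medium) were treated with compounds for 24 hours at 37 C; intracellular ATP was then read by CellTiter-Glo luminescence after 30 min at room temperature. AC50 values were derived from Hill-equation fits.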
Assay [3] is described as follows: Cell Viability - LYMP2-026 (AID 989). Also: % is scaled to controls: 0 for no effect and ±100 for the full control effect; nearly all actives have a fitted effect of over 50% in size. Summed up: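 Human lymphoblastoid LYMP2-026 cells, 2500/well, exposed to compound 24 h at 37 C in complete medium. Viability as intracellular ATP by CellTiter-Glo luminescence; AC50 from Hill fits of qHTS concentration-response.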
Assay [4] can be described thus: Cell Viability - LYMP1-002 - Assay at 24 hr (AID 993). Also: % is scaled to controls: 0 for no effect and ±100 for the full control effect. The gist of the method: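 Human lymphoblastoid LYMP1-002 cells (2500/well) treated 24 h at 37 °C; viability as intracellular ATP by CellTiter-Glo luminescence. Tetraoctylammonium bromide as positive control; AC50 from Hill-equation fits of qHTS concentration-response.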
Assay [5] in a line: Cell Viability - LYMP1-002 - Assay at 40 hr (AID 994).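 Also: 0% = DMSO only and full inhibition = 92 µM tetraoctylammonium bromide; nearly all actives have a fitted effect of over 60% in size.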 Summed up:
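LYMP1-002 human lymphoblastoid cells (2500/well, complete medium) were treated with compounds for 40 hr at 37 C. Intracellular ATP was measured by CellTiter-Glo luminescence, and AC50 values came from Hill-equation fits of concentration-response data; tetraoctylammonium bromide was the positive control.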

A short description of assay [6]: qHTS Assay for Identification of Small Molecule Inducers of Hypoxia Response (AID 2120; active = well fitted curve in the direction sought with a large enough effect in the signal ratio, with a control signal flat, not every such curve was filed as active; the % refers to the signal ratio; also: 0% is about no effect). The gist of the method:
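HRE-bla ME-180 cells in Opti-MEM with 0.5% dialyzed FBS, pre-plated 4-5 h, then compound titration for 17 h at 37 degrees Celsius. CCF4 loaded 2.5 h at room temperature; 460/530 nm ratio gave %Activity and AC50 for induction.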
(In general: Quantitative high-throughput screening tests each substance at several concentrations.)

The target of assay [7] is Estrogen receptor (Homo sapiens) (UniProt P03372). Nature of the assay: qHTS assay for small molecule antagonists of estrogen receptor alpha signaling (AID 588513; active = well fitted curve in the direction sought with a large enough effect in the signal ratio, with a control signal flat, not every such curve was filed as active; the % refers to the signal ratio; also: % is scaled to controls: 0 for no effect and ±100 for the full control effect). The gist of the method:
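Beta-lactamase reporter, antagonist mode, HEK 293 GripTite cells; 0.5nM E2 stimulus, 18 h, 37 C; CCF4 dye 2 h RT; fluorescence. IC50 and efficacy from Hill fits, normalized to E2 and DMSO.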

For assay [8], the target named is Glucocorticoid receptor (Homo sapiens) (UniProt P04150). In words: qHTS assay for small molecule antagonists of glucocorticoid receptor signaling (AID 588533; active = well fitted inhibition curve with a large enough effect in the signal ratio, with a control signal flat, not every such curve was filed as active; the % refers to the signal ratio; also: % is scaled to controls: 0 for no effect and ±100 for the full control effect). Summed up: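 Antagonist-mode qHTS: compound titrations added to GRE-bla HeLa cells, then dexamethasone 2 nM final; 18 h, 37 C. CCF4 FRET fluorescence normalized to dexamethasone and DMSO; IC50 from Hill fit.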

The nature of assay [9]: qHTS assay for small molecule antagonists of peroxisome proliferator-activated receptor delta signaling (AID 588535; active = well fitted inhibition curve with a large enough effect in the signal ratio, with a control signal flat, not every such curve was filed as active; the % refers to the signal ratio;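 as to max response: cells co-treated with a PPAR-delta agonist as stimulator during compound exposure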). Particulars: HEK293T PPARd-UAS-bla, beta-lactamase FRET ratio, 18 h; 460 nm channel. The gist of the method: (§1)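 Antagonist-mode beta-lactamase reporter (GeneBLAzer PPAR-delta-UAS-bla) in HEK293T cells, 2% charcoal/dextran FBS, 4000 cells/well. Compound titrations, 18 h at 37 C; CCF4 ratio read, IC50 and efficacy from Hill fits.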

Assay [10] has as its target Peroxisome proliferator-activated receptor gamma (Homo sapiens) (UniProt P37231). Nature of the assay: qHTS assay for small molecule agonists of peroxisome proliferator-activated receptor gamma signaling (AID 588536; active = well fitted curve in the direction sought with a large enough effect in the signal ratio, with a control signal flat, not every such curve was filed as active; the % refers to the signal ratio;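 also: 0% = DMSO basal wells and 100% = rosiglitazone at 2 µM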). Summed up:
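GeneBLAzer PPAR-gamma-UAS-bla HEK293 cells in 1% charcoal/dextran-treated FBS medium were treated 16 h at 37 C with compounds. Beta-lactamase activity was read by CCF4 ratio (460/530 nm). Response was normalized to 2 uM rosiglitazone (100%) and DMSO, then Hill-fitted for EC50 and efficacy.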

The target is the same in assay [11]. Nature of the assay: qHTS assay for small molecule antagonists of peroxisome proliferator-activated receptor gamma signaling (AID 588537; active = well fitted inhibition curve with a large enough effect in the signal ratio, with a control signal flat, not every such curve was filed as active; the % refers to the signal ratio;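 also: reporter cells co-stimulated with 50 nM rosiglitazone agonist during compound treatment; % of control where 0% means no effect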). The gist of the method: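 PPARγ-UAS-bla HEK293 cells (3000/well) in 1% charcoal/dextran-stripped FBS are treated with compound, then stimulated with 50 nM rosiglitazone for 16 h at 37 °C. Read-out is CCF4 β-lactamase fluorescence after 2 h at RT. IC50 comes from Hill fits normalised to rosiglitazone and DMSO.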

In assay [12] the target is Vitamin D3 receptor (Homo sapiens) (UniProt P11473). Nature of the assay: qHTS assay for small molecule antagonists of vitamin D receptor signaling (AID 588541; calls by dose curve;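 also: receptor activated by calcitriol during compound treatment; series mostly up to about 77 µM; % is scaled to controls: 0 for no effect and ±100 for the full control effect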). The gist of the method: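 VDR-UAS-bla HEK293T cells in 2% charcoal-stripped FBS were stimulated with 1-alpha,25-dihydroxyvitamin D3 (3 nM final) plus compound for 16 h at 37 C. The beta-lactamase CCF4 readout was normalized to 50 nM agonist and DMSO, and Hill fits gave IC50.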

Assay [13] has the same target. In words: qHTS assay for small molecule agonists of vitamin D receptor signaling (AID 588543; calls by dose curve;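 also: 0% = DMSO basal and 100% = reference agonist control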). The gist of the method:
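β-lactamase reporter, VDR-UAS-bla HEK293T, agonist mode. Cells plated 5 h at 37 °C, compound titration 16 h at 37 °C, CCF4 dye 2 h RT, ratio 460/530 nm. Hill fit → EC50, efficacy vs 50 nM 1α,25-(OH)2D3.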

Assay [14] has as its target Androgen receptor (Homo sapiens) (UniProt P10275). Nature of the assay: qHTS assay for small molecule agonists of androgen receptor signaling (AID 588515; active = well fitted curve in the direction sought with a large enough effect in the signal ratio, with a control signal flat; the % refers to the signal ratio; also: % is scaled to controls: 0 for no effect and ±100 for the full control effect). Particulars: AR-UAS-bla HEK293, beta-lactamase ratio, agonist 16 h; stronger effect = higher value. The gist of the method: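 EC50 and efficacy came from Hill fits of titrations (up to 92 uM) normalized to 30 nM R1881 as 100% and DMSO as 0%. Compound exposure was 16 h at 37 C on AR-UAS-bla HEK293 cells, with a 405/460/530 nm CCF4 fluorescence read.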

Assay [15] concerns the target Peroxisome proliferator-activated receptor delta (Homo sapiens) (UniProt Q03181). Nature of the assay: qHTS assay for small molecule antagonists of peroxisome proliferator-activated receptor delta signaling (AID 588535).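 As to max response: cells co-treated with a PPAR-delta agonist as stimulator during compound exposure.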 The gist of the method:
as §1

A short description of assay [16]: Cell Viability - LYMP2-024 (AID 988).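 Also: plate controls were DMSO only for no effect and 92 µM tetraoctylammonium bromide for full effect; nearly all actives have a fitted effect of over 60% in size.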 The gist of the method: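 Human lymphoblastoid LYMP2-024 cells (2500/well) rested 5 hr, then treated with compound for 24 hr at 37 C in complete medium. Viability was measured as intracellular ATP by CellTiter-Glo luminescence. AC50 values came from Hill-equation fits.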
Assay [17] has as its target Bile acid receptor (Homo sapiens) (UniProt Q96RI1). Nature of the assay: qHTS assay for small molecule antagonists of farnesoid X receptor signaling (AID 588526; calls by dose curve; also: % is scaled to controls: 0 for no effect and ±100 for the full control effect). The gist of the method: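 Antagonist mode: titrated compounds tested against chenodeoxycholic acid stimulation (normalized to 50 uM CDCA and DMSO) in GeneBLAzer HEK293T cells for 16 h. Beta-lactamase read by CCF4 fluorescence; IC50 from Hill fits.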

Assay [18] addresses Glucocorticoid receptor (Homo sapiens) (UniProt P04150). Nature of the assay: qHTS assay for small molecule agonists of glucocorticoid receptor signaling (AID 588532; active = well fitted curve in the direction sought with a large enough effect in the signal ratio, with a control signal flat; the % refers to the signal ratio;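 also: 100% = dexamethasone at 0.1 µM and 0% = DMSO only wells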). Particulars: HeLa MMTV-bla, beta-lactamase ratio, agonist, 18 h; stronger effect = higher value; percent of dexamethasone control, DMSO zero. The gist of the method:
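Cells were plated and rested 3-5 h at 37 C, compounds were added in titration and incubated 18 h, then CCF4 substrate was loaded for 2 h at RT before reading blue/green fluorescence. EC50 came from Hill-equation fitting.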

Assay [19] concerns the target Androgen receptor (Homo sapiens) (UniProt P10275). In words: qHTS assay for small molecule antagonists of androgen receptor signaling (AID 588516; active = well fitted curve in the direction sought with a large enough effect in the signal ratio, with a control signal flat, not every such curve was filed as active; the % refers to the signal ratio; also: % is scaled to controls: 0 for no effect and ±100 for the full control effect). The gist of the method: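 HEK293 AR-UAS-bla cells, 10% dialyzed FBS medium; cpd titration + R1881 10 nM final, 16 h 37 C; CCF4 2 h RT; FRET ratio; IC50/efficacy via Hill fit.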
Assay [20] concerns the target Estrogen receptor (Homo sapiens) (UniProt P03372). Nature of the assay: qHTS assay for small molecule agonists of estrogen receptor alpha signaling (AID 588514; calls by dose curve;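 also: 0% = vehicle only and 100% = reference agonist; nearly all actives have a fitted effect of over 70% in size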). Summed up:
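ER-alpha-UAS-bla GripTite HEK293 cells, 5000/well in 2% charcoal/dextran-stripped FBS medium, treated with compound titrations 18 h at 37 C. CCF4 beta-lactamase read by fluorescence after 2 h RT; normalised to 20 nM 17-beta-estradiol (100%) and DMSO (0%), Hill fit for EC50 and efficacy.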

“And” between values parts separate entries of the source, which are not always exact repeats. Identical values can stand only once. Inconclusive results are not listed. The source made the active and inactive calls. Unless noted, calls follow the shape of the dose curve; as a rule, active = well fitted cell-killing curve with a large enough effect; inconclusive = small, poorly fitted or top-dose-only effect; inactive = flat fitted curve, though single readings scatter.

Sequence of Vitamin D3 receptor (Homo sapiens) (P11473 whole entry, looked up): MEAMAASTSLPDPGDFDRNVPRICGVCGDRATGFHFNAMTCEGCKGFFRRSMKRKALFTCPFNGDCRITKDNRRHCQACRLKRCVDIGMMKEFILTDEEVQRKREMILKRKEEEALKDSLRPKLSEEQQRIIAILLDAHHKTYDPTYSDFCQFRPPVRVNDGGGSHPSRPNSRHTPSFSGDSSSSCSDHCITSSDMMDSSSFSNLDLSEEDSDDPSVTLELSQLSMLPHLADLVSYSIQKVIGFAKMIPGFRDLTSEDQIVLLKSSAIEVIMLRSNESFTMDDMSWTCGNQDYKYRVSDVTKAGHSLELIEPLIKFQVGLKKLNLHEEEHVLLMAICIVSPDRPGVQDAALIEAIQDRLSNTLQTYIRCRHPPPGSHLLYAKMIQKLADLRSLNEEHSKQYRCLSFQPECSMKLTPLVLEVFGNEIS
Sequence of Estrogen receptor (Homo sapiens) (P03372 whole entry, looked up): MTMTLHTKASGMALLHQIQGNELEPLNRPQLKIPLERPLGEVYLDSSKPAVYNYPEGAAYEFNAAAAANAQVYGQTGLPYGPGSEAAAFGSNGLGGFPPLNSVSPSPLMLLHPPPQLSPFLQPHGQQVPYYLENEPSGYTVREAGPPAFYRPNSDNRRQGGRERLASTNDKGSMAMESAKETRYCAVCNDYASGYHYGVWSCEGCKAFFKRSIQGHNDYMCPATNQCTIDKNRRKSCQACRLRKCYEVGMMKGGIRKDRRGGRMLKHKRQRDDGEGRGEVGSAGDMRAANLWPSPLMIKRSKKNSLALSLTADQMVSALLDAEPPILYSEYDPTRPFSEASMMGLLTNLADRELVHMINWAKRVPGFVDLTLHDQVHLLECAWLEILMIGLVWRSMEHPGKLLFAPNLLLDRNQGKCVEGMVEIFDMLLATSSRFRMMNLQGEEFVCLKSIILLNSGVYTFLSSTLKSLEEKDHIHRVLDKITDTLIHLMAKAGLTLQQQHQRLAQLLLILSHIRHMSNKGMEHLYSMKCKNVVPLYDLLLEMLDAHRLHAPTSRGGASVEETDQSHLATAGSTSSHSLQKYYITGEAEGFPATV
Sequence of Bile acid receptor (Homo sapiens) (Q96RI1 whole entry, looked up): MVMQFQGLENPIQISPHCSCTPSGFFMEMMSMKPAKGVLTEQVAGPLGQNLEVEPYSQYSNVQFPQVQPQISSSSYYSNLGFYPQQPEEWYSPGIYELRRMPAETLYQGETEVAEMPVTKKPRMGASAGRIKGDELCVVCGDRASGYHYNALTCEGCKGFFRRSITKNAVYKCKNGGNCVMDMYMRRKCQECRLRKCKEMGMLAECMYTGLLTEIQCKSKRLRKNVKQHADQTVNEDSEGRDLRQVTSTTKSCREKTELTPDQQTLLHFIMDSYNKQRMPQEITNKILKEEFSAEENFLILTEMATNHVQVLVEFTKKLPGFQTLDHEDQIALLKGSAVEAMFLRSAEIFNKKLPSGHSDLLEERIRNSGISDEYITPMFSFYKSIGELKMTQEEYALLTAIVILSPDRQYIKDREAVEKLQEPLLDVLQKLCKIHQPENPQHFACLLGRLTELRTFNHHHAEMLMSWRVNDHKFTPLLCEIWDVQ
Sequence of Androgen receptor (Homo sapiens) (P10275 whole entry, looked up): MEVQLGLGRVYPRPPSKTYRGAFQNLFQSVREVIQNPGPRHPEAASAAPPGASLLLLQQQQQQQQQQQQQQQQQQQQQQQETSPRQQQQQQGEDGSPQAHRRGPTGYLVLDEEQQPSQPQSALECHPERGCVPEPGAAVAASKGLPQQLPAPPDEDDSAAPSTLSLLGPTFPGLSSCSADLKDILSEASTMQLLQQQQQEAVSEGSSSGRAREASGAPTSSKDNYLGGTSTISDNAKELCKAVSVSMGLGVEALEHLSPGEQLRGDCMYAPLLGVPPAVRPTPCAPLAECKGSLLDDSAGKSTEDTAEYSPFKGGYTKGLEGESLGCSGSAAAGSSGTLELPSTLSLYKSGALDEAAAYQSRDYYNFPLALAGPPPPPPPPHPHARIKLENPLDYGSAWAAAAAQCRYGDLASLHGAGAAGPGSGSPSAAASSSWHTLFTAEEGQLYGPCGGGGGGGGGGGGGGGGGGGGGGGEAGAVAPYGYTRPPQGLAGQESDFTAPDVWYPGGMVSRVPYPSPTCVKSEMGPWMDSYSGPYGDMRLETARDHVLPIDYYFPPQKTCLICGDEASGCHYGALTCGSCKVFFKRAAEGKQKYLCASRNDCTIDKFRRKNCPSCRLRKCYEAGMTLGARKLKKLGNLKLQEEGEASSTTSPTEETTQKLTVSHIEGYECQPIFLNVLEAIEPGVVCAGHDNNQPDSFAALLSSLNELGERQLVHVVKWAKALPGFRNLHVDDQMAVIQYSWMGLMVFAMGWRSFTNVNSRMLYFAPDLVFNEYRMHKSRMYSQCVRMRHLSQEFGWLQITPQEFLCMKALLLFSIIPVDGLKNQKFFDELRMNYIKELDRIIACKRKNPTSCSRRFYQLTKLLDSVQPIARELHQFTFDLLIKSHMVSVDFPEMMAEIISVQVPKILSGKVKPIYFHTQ
Sequence of Peroxisome proliferator-activated receptor gamma (Homo sapiens) (P37231 whole entry, looked up): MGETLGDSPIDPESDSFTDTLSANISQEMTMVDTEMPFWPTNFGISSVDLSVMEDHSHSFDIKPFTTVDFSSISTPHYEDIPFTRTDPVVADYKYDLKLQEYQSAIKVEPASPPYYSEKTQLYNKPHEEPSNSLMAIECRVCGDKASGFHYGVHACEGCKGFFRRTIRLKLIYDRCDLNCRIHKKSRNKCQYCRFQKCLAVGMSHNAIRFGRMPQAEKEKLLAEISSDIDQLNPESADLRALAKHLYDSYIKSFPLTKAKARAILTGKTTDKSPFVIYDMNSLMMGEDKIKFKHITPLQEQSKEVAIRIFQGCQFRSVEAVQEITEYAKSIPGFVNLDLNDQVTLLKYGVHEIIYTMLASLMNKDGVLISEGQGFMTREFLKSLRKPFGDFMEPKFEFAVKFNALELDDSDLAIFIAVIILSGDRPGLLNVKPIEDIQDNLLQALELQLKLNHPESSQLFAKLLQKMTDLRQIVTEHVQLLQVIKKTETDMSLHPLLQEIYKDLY
Sequence of Glucocorticoid receptor (Homo sapiens) (P04150 whole entry, looked up): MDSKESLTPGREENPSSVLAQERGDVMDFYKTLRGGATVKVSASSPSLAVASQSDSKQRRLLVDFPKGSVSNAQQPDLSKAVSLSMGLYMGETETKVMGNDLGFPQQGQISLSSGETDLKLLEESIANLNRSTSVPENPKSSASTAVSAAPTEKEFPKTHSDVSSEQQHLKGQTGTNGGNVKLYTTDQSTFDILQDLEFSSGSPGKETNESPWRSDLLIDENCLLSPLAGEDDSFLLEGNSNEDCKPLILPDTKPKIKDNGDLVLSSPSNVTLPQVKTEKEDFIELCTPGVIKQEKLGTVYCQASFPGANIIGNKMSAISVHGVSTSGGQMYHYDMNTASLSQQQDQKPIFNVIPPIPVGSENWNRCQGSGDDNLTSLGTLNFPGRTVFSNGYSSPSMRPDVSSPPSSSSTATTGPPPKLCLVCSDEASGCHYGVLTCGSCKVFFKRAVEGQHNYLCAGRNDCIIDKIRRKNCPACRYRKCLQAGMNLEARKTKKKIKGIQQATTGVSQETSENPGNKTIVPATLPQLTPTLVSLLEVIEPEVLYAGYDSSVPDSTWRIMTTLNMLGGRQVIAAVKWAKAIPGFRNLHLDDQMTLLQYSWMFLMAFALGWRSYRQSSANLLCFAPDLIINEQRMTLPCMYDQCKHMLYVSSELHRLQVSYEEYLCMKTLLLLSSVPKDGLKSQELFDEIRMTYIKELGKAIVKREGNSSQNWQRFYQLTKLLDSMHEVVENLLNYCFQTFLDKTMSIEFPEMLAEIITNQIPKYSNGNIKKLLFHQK
Sequence of Peroxisome proliferator-activated receptor delta (Homo sapiens) (Q03181 whole entry, looked up): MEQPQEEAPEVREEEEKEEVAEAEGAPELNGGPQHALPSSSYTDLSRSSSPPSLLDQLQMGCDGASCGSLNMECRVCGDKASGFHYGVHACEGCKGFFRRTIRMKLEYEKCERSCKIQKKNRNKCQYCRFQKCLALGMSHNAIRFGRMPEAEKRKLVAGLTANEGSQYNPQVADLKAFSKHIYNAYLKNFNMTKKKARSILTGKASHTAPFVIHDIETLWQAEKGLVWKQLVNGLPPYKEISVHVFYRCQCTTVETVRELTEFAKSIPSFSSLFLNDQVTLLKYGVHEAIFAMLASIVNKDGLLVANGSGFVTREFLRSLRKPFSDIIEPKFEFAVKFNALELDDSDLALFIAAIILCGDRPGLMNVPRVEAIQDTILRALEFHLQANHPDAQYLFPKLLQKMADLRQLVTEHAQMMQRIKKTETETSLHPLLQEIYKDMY

As for `C/C(C=O)=C/c1ccccc1`, the Potency result in assay [1], in [2], in [4] and in [5] was “inactive” each time. Besides, the result in [3], in [6], in [7], in assay [8], in [10] and in [11] was inactive. In addition, the call in assay [12] and in assay [13] was inactive. For the same compound, in assay [9], the max response was -13.6%.

As to `CC(=O)c1cc(C)oc1C`, the Potency entry in [1], in assay [2], in assay [4], in assay [5] and in [15] was “inactive” in each case. Also, the call in assay [3], in assay [6], in assay [8], in assay [10], in assay [12] and in assay [13] was inactive. Moreover, the activation in assay [14] is -1.32% (inactive). Also, in [9], the max response is -4.12%.

Consider `c1ccc(Oc2ccccc2)cc1`, for which the Potency entry in assay [1], in assay [2], in assay [16], in assay [4], in assay [5] and in assay [15] was “inactive” each time. Moreover, the compound was called inactive in assay [3], in assay [6], in [17], in [8], in [12] and in [13]. Besides, the activation in [18] is 2.66% (inactive) and -3.4% (inactive). In addition, the max response in [9] was -19.2% and -5.05%.

Turning to `CC(C=O)Cc1ccc(C(C)(C)C)cc1` (centres undefined), the Potency result in [1], in [2], in [16], in assay [4], in assay [5] and in assay [15] was “inactive” throughout. Further, the result in [6], in assay [19], in assay [17], in assay [8], in assay [11] and in assay [12] was inactive. Further, in [13], the compound was called inactive. In addition, the values for the activation in assay [14] and in [18] were 8.05% (inactive) and -5.34% (inactive), respectively. The max response in assay [9] was found to be 41.6%.

For the compound `CCCCC(CC)CO` (centres undefined), the Potency result in assay [1], in assay [2], in [16], in [4], in [5] and in assay [15] was “inactive” each time. Moreover, the compound was classed as inactive in [3], in assay [6], in assay [17], in assay [8], in [10] and in [12]. For the same compound, the call in [13] was inactive. Moreover, the activation in [18] was -4.31% (inactive). Also, the max response in assay [9] is -4.39%.

For `CC(C)CO`, the Potency result in assay [1], in assay [2], in assay [16], in assay [4] and in assay [5] was “inactive” throughout. For the same compound, the outcome in assay [3], in assay [6], in assay [7], in assay [8], in [12] and in assay [13] was inactive. Also, the activation in [18] is -3.71% (inactive).

Regarding `Cc1ccccc1C=O`, the Potency result in [1], in assay [2], in assay [4] and in [5] was “inactive” each time. Moreover, the call in [3], in assay [6], in assay [7], in [8], in assay [12] and in assay [13] was inactive.

With `CC(C)N(C)C`, the Potency entry in assay [1], in assay [16], in assay [4], in [5] and in [15] was “inactive” each time. Also, the outcome in [3], in [6], in assay [7], in [10], in [11] and in assay [13] was inactive. Further, in assay [18], the activation is 0.0793% (inactive). The max response in assay [9] was -0.77%.

In the case of `O=[N+]([O-])c1cc(C(F)(F)F)ccc1Cl`, the Potency entry in assay [1], in assay [2], in assay [16], in [4] and in [5] was “inactive” throughout. For the same compound, the outcome in assay [3], in [6], in assay [19], in [10] and in assay [11] was inactive. Besides, the figures for the activation in [14] and in assay [18] were 13.2% (inactive) and -0.113% (inactive), respectively.

`O=C(O)c1ccccc1C(=O)O`: the Potency result in [1], in [2], in [16], in [4], in [5] and in [20] was “inactive” each time. Also, the Potency result in assay [15] is “inactive”. For the same compound, the call in assay [3] and in assay [6] was inactive. The activation in [18] was -4.91% (inactive). For the same compound, the max response in [9] was found to be 14.7%.

As for `N#CC1(O)CCCCC1`, the Potency entry in assay [1], in assay [2], in assay [16], in [4], in assay [5] and in [15] was “inactive” each time. Moreover, the compound was classed as inactive in assay [3], in assay [6], in assay [17], in assay [8], in [10] and in [12]. Also, the compound was called inactive in [13]. Further, the activation in assay [18] is 0.0169% (inactive). Besides, the max response in assay [9] worked out at 12%.
